In the library only some 3% were active in any assay of this set; here they are far more common.
SENP7 block: blocks the human protease SENP7; AID 434973; inhibition, % at 5 µM; Q9BQF6; hit rate 1.5% among 330,000; recombinant SENP7, Z-RLRGG-aminoluciferin luminescence, 40 min;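 active = inhibition above about 50% at the single test dose, limit read from the data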
C8 TRAIL sens: caspase-8 TRAIL sensitization; NB7+C8 cells + TRAIL, ATPlite viability luminescence; inhibition (viability loss, TRAIL sensitization), % at 10 µM; hit rate 1% among 360,000;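 active = compounds causing at least 50% loss of cell viability in the single-dose screen, relative to plate controls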
SENP6 block: blocks the human protease SENP6. Q9GZR1. Recombinant SENP6 catalytic domain, aminoluciferin luminescence. inhibition, % at 10 µM. hit rate 1.8% among 330,000. AID 2599;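 active = inhibition above about 50% at the single tested dose, limit read from the data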
Target sequence (Q9GZR1 628-1112 limits assumed): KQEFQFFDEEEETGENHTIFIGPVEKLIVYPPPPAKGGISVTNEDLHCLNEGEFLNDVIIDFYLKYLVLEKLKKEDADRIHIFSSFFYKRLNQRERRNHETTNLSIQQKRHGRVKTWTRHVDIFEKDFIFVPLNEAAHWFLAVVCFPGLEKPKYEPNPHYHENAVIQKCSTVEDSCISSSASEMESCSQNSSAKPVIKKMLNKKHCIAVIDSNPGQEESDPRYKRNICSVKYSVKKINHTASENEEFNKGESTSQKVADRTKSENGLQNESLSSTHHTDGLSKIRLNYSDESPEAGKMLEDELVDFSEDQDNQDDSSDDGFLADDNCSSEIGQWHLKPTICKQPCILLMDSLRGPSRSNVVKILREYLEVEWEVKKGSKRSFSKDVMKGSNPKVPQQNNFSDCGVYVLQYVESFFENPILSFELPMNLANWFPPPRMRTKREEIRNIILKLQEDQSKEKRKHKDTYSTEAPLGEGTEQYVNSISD
SENP8 block-1: SENP8 (human) protease inhibition; Q96LD8; hit rate 0.64% among 360,000; inhibition, % at 20 µM; recombinant SENP8, Nedd8 substrate fluorescence; in the data active = inhibition mostly above about 40%, no sharp cut-off; inactive = mostly below about 27%
PPC-1+TRAIL kill: PPC-1 cancer cell killing with TRAIL present. PPC-1 cells + TRAIL, ATPLite viability luminescence. cell killing (% activity), % at 4 µM or 5 µM. hit rate 0.41% among 220,000. AID 1443;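 active = cell killing above 50% in the first pass at 4 µM, then a duplicate retest at 5 µM averaging 50% or more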
SENP8 block-2: inhibitors of human SENP8 protease; hit rate 1.2% among 330,000; inhibition, % at 10 µM; purified SENP8, Z-RLRGG-aminoluciferin cleavage, luminescence; Q96LD8; in the data active = inhibition above about 50%
PPC1 cytotox: PPC-1 cell cytotoxicity; PPC-1 viability, ATPlite luminescence, overnight; AID 1447; hit rate 50% among 1,200; cytotoxicity, % at 5 µM; shares compounds with PPC-1+TRAIL kill;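 active = reconfirmed compounds whose average cytotoxicity reaches 50% or more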
Large screens that a line does not name were inactive (follow-up assays come after a bar, where shown).

COc1cc2ccccc2cc1C(=O)Nc1cccnc1	none | PPC1 cytotox inactive
O=C(c1ccco1)N1CCN(c2nc(C3CC3)nc3c2nnn3Cc2ccccc2Cl)CC1	none | PPC1 cytotox inactive
CCOC(=O)c1ccccc1NC(=O)CSc1ccc(-c2cccnc2)nn1	none | PPC1 cytotox inactive
Cc1cccc(NC(=O)c2ccccn2)c1C	none
CCCc1nnc(SCc2ccc(OC)cc2)n1N	none | PPC1 cytotox inactive
Cc1cc(/C=N/Nc2nc(N)ncc2[N+](=O)[O-])c(C)n1-c1ccccc1F	SENP7 block 95, SENP6 block 102, PPC-1+TRAIL kill 76, SENP8 block-2 95 (no result: C8 TRAIL sens, SENP8 block-1) | PPC1 cytotox 77
CC(C)Cn1c(SCC(=O)NCc2ccc(Cl)cc2)nnc1-c1cccc(S(=O)(=O)N2CCOCC2)c1	none | PPC1 cytotox inactive
COc1ccccc1NC(=O)c1ccc[n+]([O-])c1	none (no result: PPC-1+TRAIL kill)
CC1=Nc2cccc3cccc(c23)N1C	SENP8 block-1 44.5
O=C(CSc1nnc(Cc2cccs2)n1C1CCCCC1)N1CCCc2ccccc21	none | PPC1 cytotox inactive
CCNC(=O)NC(=O)CSc1ccccc1F	none
Cc1ccc(N(C)S(=O)(=O)c2cccc(C(=O)OCC(=O)N(C)Cc3ccccc3)c2)cc1	none (no result: SENP7 block, SENP6 block, PPC-1+TRAIL kill, SENP8 block-2)
Cc1c(C#N)c(O)[nH]c(=O)c1N=Nc1ccc(Br)cc1C(=O)O	SENP8 block-1 46 (no result: SENP7 block, SENP6 block, PPC-1+TRAIL kill, SENP8 block-2)
COc1ccc(/C=C/C(=O)c2c(O)cc(C)oc2=O)c(OC)c1	C8 TRAIL sens 89, PPC-1+TRAIL kill 87 | PPC1 cytotox 86
O=C(Nc1nc2ccccc2[nH]1)c1ccc(Br)o1	none | PPC1 cytotox inactive
COc1cc(C(=O)N/N=C(\c2ccccc2)c2ccccn2)cc(OC)c1OC	none | PPC1 cytotox inactive
Cc1ccc(C(=O)n2c(=S)nc3ccccn32)cc1	PPC-1+TRAIL kill 90.8 (no result: SENP7 block, C8 TRAIL sens, SENP6 block, SENP8 block-1, SENP8 block-2) | PPC1 cytotox 90.3
COc1ccc(C2NCCc3c2[nH]c2ccccc32)cc1CN1CCc2cc(OC)c(OC)cc2C1C (configuration not stated)	none (no result: SENP7 block, SENP6 block, SENP8 block-2) | PPC1 cytotox inactive
O=C(NCc1ccco1)c1cc([N+](=O)[O-])ccc1Cl	none
O=C1/C(=C/c2cccs2)N=C(c2cccs2)N1Nc1ccccc1	none
O=C(/C=C/c1ccc2c(c1)OCO2)c1ccco1	none
O=C(Nc1cc2nn(-c3ccccc3)nc2cc1Cl)c1ccco1	none
CC(=O)N(c1ccccc1)C1CCCC1	none
COCc1c(C(=O)Nc2nnc(C3CC3)s2)oc2ccccc12	none (no result: SENP7 block, SENP6 block, PPC-1+TRAIL kill, SENP8 block-2)
CC(C)OC(=O)Nc1ccc2c(c1)N(C(=O)N1CCN(C)CC1)c1ccccc1CC2	C8 TRAIL sens 78.9, PPC-1+TRAIL kill 74.5 | PPC1 cytotox 73.5
COC(=O)[C@]12CCCCC=C1N(Cc1ccc(Cl)cc1Cl)C(=O)[C@H](CC(=O)N1CCN(C(=O)C3CC3)CC1)C2	none (no result: SENP7 block, SENP6 block, PPC-1+TRAIL kill, SENP8 block-2)
CCOC(=O)c1cnc2c(N=Nc3cccc(Cl)c3)c(N)nn2c1N	none (no result: SENP7 block, C8 TRAIL sens, SENP6 block, SENP8 block-1, SENP8 block-2)
C/C(=N/NC(=O)CN1CCN(Cc2ccccc2Cl)CC1)c1cccs1	none
Cc1cccc(Nc2c(O)nc[nH]c2=O)c1	none (no result: SENP7 block, SENP6 block, PPC-1+TRAIL kill, SENP8 block-2)
CCOC(=O)Cc1csc(NS(=O)(=O)c2ccc([N+](=O)[O-])cc2)n1	none (no result: PPC-1+TRAIL kill)
CCCCCCCCCCn1c2c(c(=N)c3c1CCC3)CCC2	C8 TRAIL sens 78.7, PPC-1+TRAIL kill 56.4 | PPC1 cytotox 53.5
Clc1ccccc1CSc1ncccn1	none | PPC1 cytotox inactive
CCOc1ccc(-c2ccc(SCC(=O)NCC3CCCO3)nn2)cc1 (configuration not stated)	C8 TRAIL sens 52.2 | PPC1 cytotox inactive
Cc1nc2cc(NC(=O)N3c4ccccc4CC3C)ccc2n1C (configuration not stated)	C8 TRAIL sens 65.5, PPC-1+TRAIL kill 68.2 | PPC1 cytotox 63.1
Cc1occc1C(=O)NNC(=O)CN1C(=O)NC2(CCCCC2)C1=O	none (no result: PPC-1+TRAIL kill)
Cc1ccc(S(=O)(=O)NCC(=O)NC2CCCCCC2)cc1	none | PPC1 cytotox inactive
O=C(COC(=O)CNC(=O)c1ccccc1F)Nc1cccnc1Cl	none
